# Experimental data reported in PubChem BioAssay AID624416 (The Scripps Research Institute Molecular Screening Center, 2012).
# About 1,500 (0.42%) of roughly 360,000 compounds were called active. Only a selection was taken, and actives are over-represented in it overall. Values without a mark were called inactive. No stated cut-off is given here; in the data, active means inhibition above about 8.5%; inactive means the rest.
# Test system: HIV-1 gp120 / PG9 antibody interaction
# Test: small molecules engaging PG9 antibody – biochemical, TR-FRET, primary screen (AID 624416)
# Details: TR-FRET gp120-PG9 antibody binding; at 6.7 µM; hits give high values
row,SMILES,inhibition
1,COCc1cc(N2CCN(C(=O)OC(C)(C)C)C[C@@H]2C)ccc1N1CCN(Cc2ccccc2)[C@H](C)C1,0.37%
2,O=C(OCc1ccccc1F)c1ccc2c(c1)OCCO2,-1.71%
3,O=C(COC(=O)c1ccc2c(c1)OCCO2)NCc1ccccc1Cl,9.13% (active)
4,COc1ccc(-c2ccc3c(n2)CCCN3S(=O)(=O)c2ccc(C)cc2)cc1,-0.15%
5,O=C(NCc1ccc2c(c1)OCO2)c1c(O)nc2sccn2c1=O,-1.43%
6,COC(=O)C1=C(C)N(Cc2cccc(C(F)(F)F)c2)C(=NCc2ccccc2)NC1c1ccc(Cl)cc1 (stereo not drawn),-1.36%
7,CC(=O)C1=C(C)N(Cc2ccccc2)C(=S)NC1c1cccc(Br)c1 (stereo not drawn),-1.42%
8,CN1C(=O)C(Br)(Br)CC1c1cccnc1 (stereo not drawn),-0.49%
9,COC(=O)N1Cc2ccnnc2CC1c1ccccc1Br (stereo not drawn),-0.32%
10,COc1ccc(CC(=O)Nc2ccc(-c3nnc(-c4ccccc4)o3)cc2)cc1,9.44% (active)
11,O=C(NCc1ccc(Cl)cc1)c1cc(=O)nc2sc(-c3ccccc3)nn12,-2.19%
12,Cc1cccc(NC(=O)Cc2ccc(Br)cc2)n1,1.95%
13,Cc1ccc(NC(=O)N2c3ccccc3SC2c2ccco2)c(C)c1 (stereo not drawn),0.01%
14,COc1cccc(CNC(=O)c2cccnc2Sc2ccc(Cl)cc2)c1,14.9% (active)
15,CCc1c(-c2ccccc2OC)ncn1CCc1ccccc1OC,0.74%
16,COCCNC(=S)N(C)[C@H]1C[C@H]2c3[nH]c4ccccc4c3CCN2C[C@H]1[C@H](C)O,-0.82%
17,COc1ccc(CCNC(=O)CSc2nc(-c3ccc(OC)c(OC)c3)ccc2C#N)cc1,16% (active)
18,N#Cc1ccccc1Sc1ccccc1C(=O)OCC(=O)NC1CCCCC1,33% (active)
19,CCn1nnc2cc(C(=O)Nc3ccc(C(=O)OC(C)C)cc3)ccc21,20.3% (active)
20,CCN(CC)CCNC(=O)c1ccc(NS(=O)(=O)c2ccc3c(c2)OCCO3)cc1,-1.11%
21,C=CCN=C1NC(c2ccccc2)C(C(=O)OC)=C(C)N1Cc1ccc(C(F)(F)F)cc1 (stereo not drawn),-0.19%

row,SMILES,inhibition
1,CSc1nc2c(c(=O)[nH]1)C(c1cccc(Cl)c1Cl)CC(=O)N2 (stereo not drawn),-0.61%
2,O=C(O)c1ccccc1-c1ccccc1C(=O)Nc1nccs1,1.5%
3,O=c1[nH]c(-c2ccccc2)cn1C1CCN(Cc2ccc(-c3nc4ccc(F)cc4nc3-c3ccccc3)cc2)CC1,1.31%
4,CN1CCCc2nc(-c3ccccc3)ccc21,-1.37%
5,C=CC1=CCN(S(=O)(=O)C(C)(C)C)[C@@H]1CCO,0.76%
6,COC(=O)[C@]1(Cc2ccccc2)NC=C(C(=O)c2ccccc2)[C@@H]1c1cccc(OC)c1,-1.25%
7,CC(=O)c1cc2c(cc1NC(=O)Cn1nc(-c3ccc(F)cc3)ccc1=O)OCO2,-0.49%
8,CC[C@H](C)[C@H]1CNC(=O)C(=O)N1CC1CCN(CCc2ccc(OC)c(OC)c2)CC1,-1.11%
9,COC(=O)c1c(-c2ccc(OC)cc2)c2c(c3c4cc(OC)ccc4n(S(=O)(=O)c4ccc(F)cc4)c13)C(=O)N(C)C2,1.03%
10,COCc1[nH]nc2c1C(c1ccccc1)N(c1ccccc1)C2=O (stereo not drawn),0.32%
11,O=C(COC(=O)c1cc2c(s1)CCCC2)NCc1ccccc1Cl,-0.89%
12,Cc1csc(SCC(=O)Nc2ccc(C)c(S(=O)(=O)N(C)C)c2)n1,-0.14%
13,Cc1ccc(-n2nc(-c3ccco3)cc2C(=O)NCc2cccnc2)cc1,1.7%
14,OC(c1nnc(-c2ccccc2)o1)c1cccs1 (stereo not drawn),-1.12%
15,CCCCCCCCN1C(=O)[C@@H](CC(=O)N2CCN(C(=O)OCC)CC2)C[C@@]2(C(=O)OC)C1=C[C@H](C1CCCC1)O[C@@H]2C,-1.72%
16,COCCCNC(=O)C[C@H]1C[C@@]2(C(=O)OC)C(=C[C@H](C(C)(C)C)O[C@@H]2C)N(Cc2ccc3c(c2)OCO3)C1=O,0.35%
17,O=C(COC(=O)c1cccc(Cl)c1Cl)NC1CCCCCC1,-0.6%
18,COc1ccc(CCNC(=O)CSc2nc(C)nc3c2oc2ccccc23)cc1OC,-0.52%
19,C=CCn1c(=NC(=O)c2ccc(S(=O)(=O)N3CCCC3)cc2)sc2cc(NC(C)=O)ccc21,13% (active)
20,CC(=O)Nc1ccc(S(=O)(=O)N2CCN(S(=O)(=O)c3cccs3)CC2)cc1,1.11%
21,COC(=O)[C@]12C[C@H](CC(=O)NCc3ccc(OC)c(OC)c3)C(=O)N(Cc3ccccc3)C1=C[C@H](C(C)C)O[C@@H]2C1CC1,-0.45%

row,SMILES,inhibition
1,CCOC(=O)C1=C(C(=O)OCC)C2N(Cc3ccc(C#N)cc3)c3ccccc3[C@@]23C[C@@H](C(=O)OC)N(S(=O)(=O)c2ccc(F)cc2)C3=N1 (stereo partly drawn),-0.21%
2,COC(=O)c1cc2c(c3c4cc(F)ccc4n(S(=O)(=O)c4ccccc4)c13)C(=O)N(Cc1ccccc1OC)C2,0.8%
3,CC(C)(C)C(c1nc2ccccc2[nH]1)n1c(Cc2csc3ccccc23)nc2ccccc21 (stereo not drawn),3.67%
4,CCc1ccc(C(=O)CSc2nnc(C)c(=O)[nH]2)cc1,-0.93%
5,COc1cccc(-n2c(SCC(=O)c3c[nH]c4ccccc34)nc3ccccc3c2=O)c1,35.5% (active)
6,CC(OC(=O)c1ccc(-n2cnnn2)cc1)C(=O)NCc1ccccc1 (stereo not drawn),1.87%
7,Cc1ccc(-c2cc(C(=O)NCc3cn(C)nc3C)c3cc(Br)ccc3n2)cc1,11.4% (active)
8,CCOC(=O)c1cccc(NC(=O)CCn2nnc3ccccc32)c1,1.35%
9,COCCCNc1nc2c(-c3cccc(C)c3)nnn2c2ccc(Cl)cc12,10.3% (active)
10,CCOC(=O)/C=C/c1ccccc1O,0.44%
11,CSc1ccc(Oc2cccc3c2S(=O)(=O)N([C@H](C)c2ccccc2)C[C@@H](COCc2ccccc2)O3)cc1C,-0.66%
12,Cc1cc2c(cc1C)N1C(=O)c3cc4ccccc4cc3NC(=O)C1C(=O)N2 (stereo not drawn),9.79% (active)
13,C=CCOc1cccc(C2C(C(=O)c3ccc(C)o3)=C(O)C(=O)N2CCN2CCOCC2)c1 (stereo not drawn),2.96%
14,COCCNC(=O)c1ccccc1-c1nc(-c2ccccc2Cl)no1,-2.1%
15,O=C(C(=O)N1CCC(CNC(=O)c2cccnc2Cl)CC1)c1cccs1,-0.43%
16,COc1ccc(-c2csc(NC(=O)c3ccc(N4C(=O)CCC4=O)cc3)n2)cc1OC,8.78% (active)
17,COc1ccc(NC(=O)N(C)C[C@@H]2OCCCC[C@@H](C)Oc3ccc(NC(=O)NC4CCCCC4)cc3C(=O)N([C@H](C)CO)C[C@@H]2C)cc1,-0.95%
18,C[C@H](O)[C@@H]1C(=O)N2CCc3c([nH]c4c(-c5ccc6c(c5)OCO6)cccc34)[C@@H]2C[C@@H]1N(C)C(=O)c1ccco1,-1.4%
19,O=C(Nc1ccccc1F)c1ccccc1-c1ccccc1,-1.32%
20,N#Cc1c(N)nc2c3c(sc(=N)c2c1N)NC(=O)CC3c1ccccc1Cl (stereo not drawn),36.3% (active)
21,COc1cccc(-n2c(SCC(=O)NC3CCCCC3)nc3n[nH]c(C)c3c2=N)c1,0.99%

row,SMILES,inhibition
1,CCCNC(=O)CSc1nc(Cc2ccccc2)nc2ccccc12,0.37%
2,CCCN1C(=O)c2[nH]nc(-c3ccccc3)c2C1c1ccccc1 (stereo not drawn),-1.03%
3,CCn1c(SCC(=O)Nc2cccc(F)c2)nnc1-c1cc2cc(Br)ccc2o1,24.2% (active)
4,COC(=O)C1=C(C)N(Cc2cccc(C(F)(F)F)c2)C(=NCc2cccc(C(F)(F)F)c2)NC1c1ccccc1C(F)(F)F (stereo not drawn),-0.87%
5,COC(=O)c1cc2c(c3c4ccccc4n(S(=O)(=O)c4cccc(C)c4)c13)C(=O)N(Cc1ccccc1)C2,0.57%
6,C#CC(C)(C)NC(=O)c1cnc(-c2ccccc2)nc1-c1ccccc1,-1.56%
7,Nc1ccn([C@@H]2O[C@H](C(=O)N[C@H]3CCCCNC3=O)[C@@H](O)[C@H]2O)c(=O)n1,-0.25%
8,NNc1nc2c(Cl)cccc2s1,-3.22%
9,Cc1[nH]c2ccccc2c1SCC(=O)Nc1nccs1,-0.77%
10,Cc1cc(Br)ccc1NC(=O)c1sc2ncn(CC(=O)N3CCN(c4ccccn4)CC3)c(=O)c2c1C,11.3% (active)
11,COC(=O)Cc1nnn2c1[C@H](C)[C@H](c1ccccc1Br)OCC2,1.33%
12,CSc1ncccc1C(=O)NCc1ccccc1Cl,-1.41%
13,COCCCNc1nc2c(-c3cccc(C(F)(F)F)c3)nnn2c2ccccc12,0.39%
14,COc1ccc(C2=CN(Cc3ccccc3)C(c3ccc(OC)cc3)CC2=O)cc1 (stereo not drawn),4.38%
15,CCc1ccc(NC(=O)CSc2nnc(-c3cnccn3)n2Cc2ccco2)cc1,14.2% (active)
16,COc1ccc(-c2c(C)nn3c(N4CCC(C(=O)N5CCCCC5)CC4)cc(C)nc23)cc1OC,30.3% (active)
17,Clc1cccc2c1C1CC2CCN1Cc1ccccc1 (stereo not drawn),-1.15%
18,O=C(COC(=O)Cn1cnc2ccccc21)Nc1cccc2c1C(=O)c1ccccc1C2=O,-1.23%
19,S=c1[nH]c2ccccc2c2ccccc12,41.9% (active)
20,COC(=O)C1=C(C)NC(=S)NC1c1ccc(OC)cc1 (stereo not drawn),-0.48%
